Unmarked numbers belong to inactive results.

A short description of one assay: basal S. cerevisiae growth modulation, no modifier, primary screen, OD600, strain BY4716, 24 h, basal condition (AID 1173). The conditions noted are these: OD600, 24 h, higher = more signal, called active from +8 up or from −8 down.
Regarding `CCCC[C@H]1OB(O)C[C@H]2C1=C(COC)Cn1c(=O)n(-c3ccccc3)c(=O)n12`, the z-score was -0.607. Same read-out and setting: the value for `CN(C)CCCCCCNC(=O)[C@@H]1C[C@@H]2C(=O)N[C@@H](Cc3ccccc3)C(=O)N2[C@@H]1c1ccc(O)cc1` was -0.58; that for `C=C(COC)/C(=C/C[C@H](OC(C)=O)c1ccc(CO)o1)c1cc(C(=O)OC)ccc1OC` was -0.0209; that for `COC(=O)[C@@]1(Cc2ccc(OC)cc2)[C@@H]2C(=CC(=O)[C@H]2CC(=O)C(=O)N2CCCC2)CN1C(=O)c1ccccc1` was 1.1. As to `Cc1ccc(N2C(=O)c3ccccc3[C@@H](C(=O)NC3CC3)[C@@H]2c2ccc(CO)cc2)nc1`, the z-score was -0.625.

As to `COCCOC(=O)N1C(=O)[C@@]2(c3cc(C#CCC(C(=O)OC)C(=O)OC)ccc31)[C@H](C(=O)Nc1nc3ccccc3s1)[C@H]1C(=O)O[C@H](c3ccccc3)[C@H](c3ccccc3)N1[C@@H]2c1ccccc1OCCO`, the z-score was 1.3. On the same count and under the same terms, the value for `COCCOC(=O)N1C(=O)[C@@]2(c3cc(C#CCC(C(=O)OC)C(=O)OC)ccc31)[C@H](c1ccccc1OCCO)N1[C@H](c3ccccc3)[C@H](c3ccccc3)OC(=O)[C@H]1[C@@H]2C(=O)NC[C@H](O)c1ccccc1` was 1.67. As to `CCCC[C@@H]1C[C@H]1[C@@H](NC(=O)c1ccccc1)c1ccc(C(=O)OC)cc1`, the z-score was -1.61. In the case of `O=C1[C@@]23C=C(Br)[C@H](C[C@@H]2CCOC3)[C@@]12CO2`, the z-score is -1.85.

The nature of another assay: MM1S myeloma cell viability, profiling panel, resazurin fluorescence, basal, 24 h, PK04 Diversity Set (AID 1174).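 Also: MM1S multiple myeloma cell line; test concentration not given here.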 The conditions noted are these: higher = more signal, called active from +8 up or from −8 down. In general terms: Resazurin is reduced to fluorescent resorufin, in cell work by metabolically active cells.
`C=C(/C(=C/C[C@H](OC(C)=O)c1ccc(CO)o1)c1cc(C(=O)OC)ccc1OC)C(C)C`: the z-score is -1.14.

For the molecule `COC(=O)[C@@]1(Cc2ccccc2)N=C(c2ccc(OCCCO)cc2)O[C@H]1c1ccccc1`, the z-score was -2.96. Take `CC(C)C[C@@H]1NC(=O)[C@@H]2C[C@H](C(=O)NCc3ccc(F)cc3)[C@H](c3cccc(OCCO)c3)N2C1=O`: the z-score is 0.279.

In the case of `O=C1c2ccccc2[C@](Cc2ccccc2I)(C(=O)NCCN2CCOCC2)[C@H](c2ccc(CO)cc2)N1C1CCCCC1`, the z-score was -0.526. The same measure, in the same setting: then `O=C1c2ccccc2[C@](Cc2ccccc2I)(C(=O)NCCN2CCOCC2)[C@H](c2ccc(CO)cc2)N1Cc1ccccc1Cl`, with 0.618; and `CC(C)C(=C=CC[C@@H](O)c1ccc(OCCO)cc1)C[C@@H](O)COCc1ccccc1`, with 0.189. For the molecule `COC(=O)[C@]1(CCC(=O)OC(C)(C)C)N=C(c2ccc(OCCCO)cc2)O[C@@H]1c1ccccc1CN=[N+]=[N-]`, the z-score was -5.09. Take `NC(=O)NCC#Cc1ccc2c(c1)[C@]1(C(=O)N2)[C@H](c2ccccc2OCCO)N2[C@H](c3ccccc3)[C@H](c3ccccc3)OC(=O)[C@H]2[C@@H]1C(=O)Nc1nc2ccccc2s1`: the z-score is 0.528. For the molecule `C=CCC(OC(C)=O)[C@@H]1[C@@H](N(Cc2ccc(-c3ccccc3)cc2)C(=O)Cc2ccc(OC)cc2)c2cc(OCCCO)ccc2N1C(=O)Cc1ccc2ccccc2c1` (some centres undefined), the z-score is -0.541. `C=C(CCCC)C(=O)CC[C@@H](OC(=O)c1ccccc1-c1ccccc1C(=O)O)c1ccc(OCCO)cc1`: the z-score was -0.276.

As to `CCCC[C@@H]1C[C@H]1[C@@H](NC(=O)c1ccco1)c1ccccc1C(F)(F)F`, the z-score is -1.25. Same read-out and setting: then `CCOC(=O)C[C@H]1[C@H](OC(=O)c2cc3ccccc3oc2=O)[C@@H](NC(=O)c2ccccc2)c2cc(OCCCO)ccc2N1C(=O)c1ccc2ccccc2n1`, with -1.04; and `CCN(CC)c1ccc(N2CC=CC34O[C@@H]5C=CCCOC(=O)C5[C@H]3C(=O)N(CCCCCCO)[C@@H]4C2=O)cc1` (some centres undefined), with 1.55.

In the case of `COC(=O)[C@@]1(Cc2ccccc2)[C@H]2c3cc(C(=O)N(C)C)n(Cc4ccsc4Br)c3C[C@H]2CN1C(=O)c1ccccc1`, the z-score was -1.74. Still for that read-out and setting: then `COCCOC(=O)N1C(=O)[C@@]2(c3ccccc31)[C@H](c1ccccc1OCCO)N1[C@H](c3ccccc3)[C@H](c3ccccc3)OC(=O)[C@H]1[C@@H]2C(=O)N1CCN(c2ncccn2)CC1`, with -1.39; and `O[C@@H](Cc1ccccc1)[C@H]1C2C=CCCC=C2CN1Cc1cccc(Cl)c1` (some centres undefined), with -0.686.

Consider `COc1cc2c(cc1OC)CN(C(=O)[C@@H]1[C@H]3C(=O)O[C@H](c4ccccc4)[C@H](c4ccccc4)N3[C@H](c3ccccc3OCCO)[C@@]13C(=O)Nc1ccc(C#CCCO)cc13)CC2`, for which the z-score was -0.0469. As for `Cc1ccc(S[C@]2(C(=O)O)CC(=O)N(C(C)C)[C@@H]2c2ccc(CO)cc2I)cc1`, the z-score was -1.66. On the same count and under the same terms, the value for `O=C1O[C@H](c2ccccc2)[C@H](c2ccccc2)N2[C@H]1[C@@H](C(=O)N1CCCCCCC1)[C@]1(C(=O)Nc3ccc(C#CCCO)cc31)[C@H]2c1ccccc1OCCO` was -1.12; that for `C=CCNC(=O)[C@@H]1[C@H]2C(=O)O[C@H](c3ccccc3)[C@H](c3ccccc3)N2[C@H](c2ccc(O)cc2)[C@@]12C(=O)N(C(=O)OCCOC)c1ccc(C#CCNC(N)=O)cc12` was -0.0272.

As to `O=C(c1ccccc1)N1C(=O)[C@@]2(Cc3ccccc31)N=C(c1ccc(OCCCO)cc1)O[C@H]2c1ccccc1`, the z-score was -2.94. Still for that read-out and setting: the value for `C=C(/C(=C/C[C@H](OC(C)=O)c1ccccc1OCCO)c1cnc2ccccc2c1)C(C)C` was -1.09; that for `CC(C)C(CO)N1C(=O)[C@@H]2C3C(=O)OCCC/C=C\[C@H]3OC23C=CCN(CCN2CCOCC2)C(=O)[C@@H]13` (some centres undefined) was -0.686. Same read-out and setting: the value for `CCCC[C@H]1OB(O)C[C@H]2C1=C(COC)C[C@H]1C(=O)N(C)C(=O)[C@H]12` was -0.227; that for `COC(=O)[C@@]1(Cc2ccc(F)cc2)[C@H]2c3cc(C(=O)N(C)C)n(Cc4ccc(Cl)c(C(F)(F)F)c4)c3C[C@H]2CN1C(=O)c1ccccc1` was -2.72; that for `COc1ccc(CCNC(=O)[C@@]2(Sc3ccc(C)cc3)CC(=O)N(C3Cc4ccccc4C3)[C@@H]2c2ccc(CO)cc2I)cc1` was -2.13. For the molecule `CCCC[C@H]1OB(O)C[C@H]2C1=C(COC)Cn1c(=O)n(-c3ccccc3)c(=O)n12`, the z-score was -0.228. On the same count and under the same terms, then `CN(C)CCCCCCNC(=O)[C@@H]1C[C@@H]2C(=O)N[C@@H](Cc3ccccc3)C(=O)N2[C@@H]1c1ccc(O)cc1`, with -1.09; and `C=C(COC)/C(=C/C[C@H](OC(C)=O)c1ccc(CO)o1)c1cc(C(=O)OC)ccc1OC`, with -0.891.

With `COC(=O)[C@@]1(Cc2ccc(OC)cc2)[C@@H]2C(=CC(=O)[C@H]2CC(=O)C(=O)N2CCCC2)CN1C(=O)c1ccccc1`, the z-score was -0.846. On the same count and under the same terms, then `Cc1ccc(N2C(=O)c3ccccc3[C@@H](C(=O)NC3CC3)[C@@H]2c2ccc(CO)cc2)nc1`, with 0.584; and `COCCOC(=O)N1C(=O)[C@@]2(c3cc(C#CCC(C(=O)OC)C(=O)OC)ccc31)[C@H](C(=O)Nc1nc3ccccc3s1)[C@H]1C(=O)O[C@H](c3ccccc3)[C@H](c3ccccc3)N1[C@@H]2c1ccccc1OCCO`, with -1.38; and `COCCOC(=O)N1C(=O)[C@@]2(c3cc(C#CCC(C(=O)OC)C(=O)OC)ccc31)[C@H](c1ccccc1OCCO)N1[C@H](c3ccccc3)[C@H](c3ccccc3)OC(=O)[C@H]1[C@@H]2C(=O)NC[C@H](O)c1ccccc1`, with -2.44. The same measure, in the same setting: then `CCCC[C@@H]1C[C@H]1[C@@H](NC(=O)c1ccccc1)c1ccc(C(=O)OC)cc1`, with -0.892; and `O=C1[C@@]23C=C(Br)[C@H](C[C@@H]2CCOC3)[C@@]12CO2`, with 0.0335.
